± gives the standard deviation of the averaged measurements. Whole data set: some 25,000 sequences, median “ln(normalized median fluorescence intensity)” near 7.9, cut for the highest 2% near 11. The sample as a whole holds a higher share of the highest values than the screen did.
system: PfAP2-I AP2 domain 3 (GST-tagged); assay: gcPBM binding intensity (ln(normalized median fluorescence intensity)); higher = stronger DNA binding
In short: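 Alexa488 anti-GST antibody, scanned at 488 nm, detected GST-tagged P. falciparum DNA-binding domains that had been expressed in E. coli and incubated for 1 h on an Agilent 4 × 180k array. The array carried primer-extended double-stranded 36-bp intergenic genomic probes and negative controls. Binding intensity is the highest Masliner-normalised natural-log median intensity across replicate spots of either orientation of each probe.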

| Sequence | gcPBM binding intensity (ln) |
| --- | --- |
| AATTTATAAGAATAAAGTACTAAAGATACAACTTTA [XGTACX_site7153] | 7.53 ± 0.4 |
| GAAAAAATAAAATAAAGTACATAACTATAATAAAAA [XGTACX_site4807] | 7.9 ± 0.34 |
| ATGTAGAAGTAATGCACACATATGTATATATATATA [CACACA_site2494] | 10.9 ± 0.63 |
| TAATTTTCAATAATTTGTACATAATTTTTATAAATT [XGTACX_site8133] | 7.49 ± 0.3 |
| ATATTTTGTTTTATAGTGCACATGGGCATATATTAA [GTGCAC_site9435] | 11 ± 0.32 |
| TAAGAAATAAATAGTACACACATAGACACCCACCGA [CACACA_site1516] | 8.86 ± 0.15 |
| TTTTTTTTTTTTTTGTGTACTAATATTATAAATTTT [XGTACX_site4405] | 8.14 ± 0.3 |
| AATATATTTTTATATTGTACAAAAGAAAAAAAATAT [XGTACX_site1689] | 8.05 ± 0.48 |
| GTCAATATTTAGATATGTACTAAGGAGTGCTATATA [XGTACX_site222] | 10.2 ± 0.55 |
| TTTTCTCTAAAAAGGTGTACAACTAATAATGCACTG [XGTACX_site6074] | 11.4 ± 0.31 |
| TTTATTCCAGTATTCACACACGAATAACCACATAAC [CACACA_site5104] | 7.93 ± 0.42 |
| ATTAAGACACATTGCACACGTGCACCCATAGAAAAA [CACACA_site408] | 11.02 ± 0.099 |
| AATAAATATAAAAATGCACACACACTAATAAAAAAA [CACACA_site8201] | 8.67 ± 0.52 |
| TTTTTCTTTTTTTGTTGTACATTTTGTAATATTTAC [XGTACX_site4102] | 7.9 ± 0.59 |
| TATATACGCAAACACACACACACATACACCCACATA [CACACA_site1724] | 8.09 ± 0.31 |
| TATATTAACAAAATGGTGCAATAATTTCTATATTAT [GTGCAC_site9857] | 11.3 ± 0.61 |
| TCATAAACATTATGCACACAAAAATAAAAAAAAATA [CACACA_site1115] | 9.8 ± 0.56 |
| TATTCGTGCAATAATAGTACACTTATAAATTATTCA [XGTACX_site8993] | 11.2 ± 0.66 |
| AAATACTGATTTGGTTGTACATGTGCACTATATAAC [XGTACX_site3795] | 11.3 ± 0.56 |
| AATACTTTTTATTTAGTGCATAAGAAAATATAAATC [GTGCAC_site9875] | 10.9 ± 0.44 |
| TAATTTTATATTAAAAGTACATAATAAAAACTATAA [XGTACX_site8779] | 7.79 ± 0.22 |
| ATATATATATATTTCGCACACATAATCTTATTAAAT [CACACA_site2579] | 9.22 ± 0.31 |
| ATTATATTTATGTTGGTGCATTATACATGAAATTTA | 11.5 ± 0.43 |

| Sequence | gcPBM binding intensity (ln) |
| --- | --- |
| AATGCACTATTTAAAAGTACACATAAGAAAAGCATA [XGTACX_site1739] | 9.24 ± 0.28 |
| TTTTTTTGTTGTTGTTGTACGATATTTTCCTTATCA [XGTACX_site2375] | 7.93 ± 0.54 |
| TTAATGCACTTTATTACACACACTAGTTCATTACCT [CACACA_site2294] | 11.5 ± 0.95 |
| TTATATATTTTTACCATACACACATATAATAAATAT [CACACA_site3721] | 8.04 ± 0.63 |
| ATTTTTATTTTTTTTGTGCACATTTTCATTTTCTAT [GTGCAC_site9580] | 10.4 ± 0.47 |
| TTTTTATATGCGTATTGTACATTATACATATATATA [XGTACX_site6786] | 7.97 ± 0.38 |
| TAAATAAATAAAAATAGTACATAATTATTATTATTA [XGTACX_site4981] | 7.42 ± 0.22 |
| ATATATTTATAATAGGTGCATATGTTTTATTTTTCC [GTGCAC_site9849] | 10.1 ± 0.5 |
| ATATTTCTGTGTGGATGTACATTATTAGCAGGCTTT [XGTACX_site6496] | 8.12 ± 0.73 |
| ATAAATTCATACATTTGTACACAAAAAAAAAAAAAA [XGTACX_site2435] | 8.12 ± 0.57 |
| TAATATATGTATTGCACACCTATAACCATTATTTCT [CACACA_site1498] | 10.2 ± 0.38 |
| TGATTCTAACTTATGGTGCAACATTATGGACACCGT | 10.3 ± 0.35 |
| AAATAACCCACGTGCATGCACTTCAATAACTGAACT | 11.3 ± 0.14 |
| ACATAAATATATGACACACACACATATTATATATAT [CACACA_site3065] | 8.36 ± 0.52 |
| CATTATGTACAAAAAGTGCAATATATATTAACACTG | 11 ± 0.43 |
| TATTCGTGCAATAGTAGTACACTTATAAATTATTCT [XGTACX_site4899] | 10.7 ± 0.61 |
| CTTATAAGAATACTAGTGCACATAATTTAACGAAAA | 11 ± 0.59 |
| ACATGAAACTATAAACGTACATACATACATATATAT [XGTACX_site5011] | 8.09 ± 0.6 |
| AACGGGTAATGCACAAAAAAAAAAAAATAAAATAAA [TGCATGCA_negctrl_site474] | 11.4 ± 1 |
| TAAAAAATGATAGAAGTGCATAAAATAATATATATA [GTGCAC_site9904] | 10.4 ± 0.13 |
| ATATATATATATATAGTGCAAATATCTTCTTTATAA | 10.4 ± 0.26 |
| AAAAATAAAATATATACATGCATATACATATTATAT [TGCATGCA_site668] | 7.87 ± 0.45 |
| GGGAAACGATTTAATACACACACGTATTATATATAT [CACACA_site1160] | 8.48 ± 0.59 |
